# According to PMC5540273 (PLoS ONE, 2017):
# Legend:
# Conditions in all cases: concentration: 1 μM, replicates: in singlicate; n = 1
# TNNI3K = system: TNNI3K
# TRKA = system: T1, TRKA
# T1 construct: gene NTRK1
# TRKB = system: TRKB
# TRKC = system: T2, TRKC
# T2 construct: gene NTRK3
# TRPM6 = system: TRPM6
# TSSK1B = system: TSSK1B
# TSSK3 = system: TSSK3
# TTK = system: TTK
# TXK = system: TXK
# [1] = system: TYK2(JH1domain-catalytic)
# 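Further: KINOMEscan kinase panel screen.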
SMILES,%Inh (TNNI3K) [%],%Inh (TRKA) [%],%Inh (TRKB) [%],%Inh (TRKC) [%],%Inh (TRPM6) [%],%Inh (TSSK1B) [%],%Inh (TSSK3) [%],%Inh (TTK) [%],%Inh (TXK) [%],%Inh [1] [%]
CCn1c(-c2nonc2N)nc2c(-c3ccccc3)ncc(OCCCN)c21.O=C(O)C(F)(F)F.O=C(O)C(F)(F)F [GSK260205],16,0,23,26,19,11,24,0,0,88
O=C(Nc1c(F)cccc1F)c1cc(C(=O)c2ccccc2F)c[nH]1 [GSK1326180],0,27,0,12,0,0,24,6,0,0
Cc1ccc(-c2ccc3occ(-c4ccc(S(C)=O)cc4)c3c2)nn1 (stereo not drawn),0,0,0,11,0,0,0,8,2,1
CCNc1nccc(-c2c(-c3ccc(F)cc3)ncn2C2CCN(C)CC2)n1,0,0,0,0,0,0,0,7,0,0
N#CC1(c2cccc(C(=O)Nc3cccc(Oc4ccc5nc(NC(=O)C6CC6)sc5n4)c3)c2)CC1,90.5,0,7,0,12,0,0,9,86,0
Cl.N#CCc1ccc(Nc2nccc(Nc3ccc(Oc4ccccc4)cc3)n2)cc1 [GW639905],0,0,39,34,29,6,10,11,36,40
COc1ccc(NC(=O)c2ccoc2)cc1-c1ccc(C(=O)NCC2CC2)cc1 [GW810437],1,15,26,21,0,0,32,0,0,61
Cc1ccc(NC(=O)c2ccc(Cl)c(Cl)c2)cc1-c1ccc(C(=O)Nc2ccncc2)cc1 [GSK1398460],60,0,0,0,14,20,48,15,0,0
Cc1ccc(O)cc1Nc1ccnc2cc(-c3ccc(CN4CCCCC4)o3)ccc12 [GW557777],20,42,0,0,0,0,0,0,98.3,63
